In the supplement of paper PMC6555819:

Tested on: PPARg DBDmut:RXRa IVT, anti-PPARg (DBD mutation: PPARg1 K132A/R137A, NR concentration 270 nM, RXRa partner concentration 90 nM)
Test: PBM binding z-score (relative to random genomic background probes); higher = stronger binding; sequences stand for … in GC…GCGATTGACAGCGTAGAATGAAGG
Outline: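 Antibodies against each partner of ligand-free nuclear receptor dimers (one per run) detected binding on custom Agilent 4×180K protein-binding microarrays after 1 h incubation. The double-stranded probes had 34-nt variable regions carrying direct-repeat seeds, single-nucleotide variants, half-site ablations and random human genomic background sequences. Binding z-scores, from regression-normalized fluorescence, use the random background probes as reference.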

Sequence | PBM binding z-score
TAGCCTAGGTCATGGGCCAGTAGACCACGCGAAC | 0.0866
ATCGAAAGGTCGAGGTGATTATAGAGAAAGGGAA | 1.08
CTCGAAAGGTCGGTAGAGGTGAGTATACGGATAA | -0.234
CCTAGTAGGCCAGGGTCACTCAAGCATTTCGCTT | -0.152
CCTTACGGGTCACTCCAGGCTATAGCATCGGAGT | -0.0425
CGAACTAGGTCAAGGTCAGTGAATCTCCGCACGC | 1.6
AGAACGAGGGCACGCTGAGTTCATAGCAGAGTAG | 0.826
GCCACTGGGGCATCAGCAGGTTACCATAACTTAA | -0.157
ACTAGTTGGTCAGCTGAGATCACACACAATTCGG | 1.02
ATTTACGGGTCAACGAGGTTATAGCACGCGTATA | 2.57
TAGCCTAGGTCATTGGGCAAGTATAGTACGCATC | 0.399
TCTCGGAGTACACGAAGGTCAGAGCTTTCCAGAG | -1.26
AGAACGAGGGCACGGTGAGTTGATAGCAGAGTAG | 1.46
TCAAGCAGGCCAGAGGGTCACTCAAGAGGTACGG | -1.19
CAAACTAGGTCACAGAGGCCAAAGTCCGTGCGTA | 7.35
CGTCAAAGTACAACTAAGGTAACGTAAAGCACGC | -0.144
TCTTGTAGATCAAGCAGGTTAAGAAAGCCTGAGT | 0.218
TCATATAGGTAATACAGGTAAAAGTCGGCATCTA | 1.1
AATACAGGGTCACTAGGCCAGAATAGGTACGAAT | 1.66
CGAACTAGGTCATTGACAGGAGAGTGAATAGTAA | 2.36
ATATGTAGGTTGTCGGGTCATTCAGTTTGCGCAT | 1.87
TAGCCTGGGTCATGGGCCAGTATACCACGCGAAC | 0.752
